We go through 5 compounds from PubChem BioAssay (NCATS).

Inconclusive results are not listed. The source made the active and inactive calls. Unless noted, calls follow the shape of the dose curve; as a rule, active = well fitted curve in the direction sought with a large enough effect; inconclusive = small, poorly fitted or top-dose-only effect, or another doubt; inactive = no such curve, though single readings can be large; an effect the other way counts as inactive or inconclusive.

The target in assay [1] is Estrogen receptor (Homo sapiens) (UniProt P03372). Briefly: qHTS assay for small molecule agonists of estrogen receptor alpha signaling (AID 588514; calls by dose curve;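 also: 0% = vehicle only and 100% = reference agonist; nearly all actives have a fitted effect of over 70% in size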). In short, it runs like this:
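ER-alpha-UAS-bla GripTite HEK 293 cells in medium with 2% charcoal/dextran-treated FBS were treated with compound titrations at 37 C for 18 hrs; beta-lactamase reporter read by CCF4 fluorescence after 2 hrs at RT.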
(Quantitative high-throughput screening tests each substance at several concentrations.)

Assay [2] has as its target Glucocorticoid receptor (Homo sapiens) (UniProt P04150). Briefly: qHTS assay for small molecule agonists of glucocorticoid receptor signaling (AID 588532; active = well fitted curve in the direction sought with a large enough effect in the signal ratio, with a control signal flat; the % refers to the signal ratio;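 also: 100% = dexamethasone at 0.1 µM and 0% = DMSO only wells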). As to conditions: HeLa MMTV-bla, beta-lactamase ratio, agonist, 18 h; activation: stronger effect = higher value, percent of dexamethasone control, DMSO zero. The essentials:
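MMTV-bla HeLa, beta-lactamase reporter; medium with 1% charcoal/dextran-stripped FBS; cpds up to 92 uM, 18 h, 37 C; CCF4 readout 460/530 nm; Hill fit → EC50, efficacy vs 0.1 uM dexamethasone = 100%.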

Assay [3] has as its target Peroxisome proliferator-activated receptor delta (Homo sapiens) (UniProt Q03181). Briefly: qHTS assay for small molecule agonists of peroxisome proliferator-activated receptor delta signaling (AID 588534; calls by dose curve;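 also: 0% = DMSO basal wells and 100% = positive control agonist at 10 µM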). In short, it runs like this:
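Cell-based beta-lactamase reporter assay run in agonist mode: cells seeded and incubated 5 hrs at 37 C, compounds added and incubated 18 hrs at 37 C. CCF4 dye fluorescence read after 2 hrs at RT; EC50 and efficacy from Hill fits.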

Assay [4] is described as follows: qHTS assay for small molecule antagonists of peroxisome proliferator-activated receptor delta signaling (AID 588535; active = well fitted inhibition curve with a large enough effect in the signal ratio, with a control signal flat, not every such curve was filed as active; the % refers to the signal ratio;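 as to max response: cells co-treated with a PPAR-delta agonist as stimulator during compound exposure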). As to conditions: HEK293T PPARd-UAS-bla, beta-lactamase FRET ratio, 18 h; 460 nm channel. The essentials: (§1)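 GeneBLAzer PPAR-delta-UAS-bla HEK293T cells in medium with 2% charcoal/dextran FBS were preincubated 5 hrs at 37 C, then given compounds, incubated 18 hrs at 37 C, and read by CCF4 beta-lactamase fluorescence; IC50 from Hill fits.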

The target of assay [5] is Peroxisome proliferator-activated receptor delta (Homo sapiens) (UniProt Q03181). The description is as above. In short, it runs like this: as §1
The target in assay [6] is Peroxisome proliferator-activated receptor gamma (Homo sapiens) (UniProt P37231). The experiment in a line: qHTS assay for small molecule agonists of peroxisome proliferator-activated receptor gamma signaling (AID 588536; active = well fitted curve in the direction sought with a large enough effect in the signal ratio, with a control signal flat, not every such curve was filed as active; the % refers to the signal ratio;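 also: 0% = DMSO basal wells and 100% = rosiglitazone at 2 µM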). In short, it runs like this: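 PPAR-gamma-UAS-bla HEK293 cells in medium with 1% charcoal/dextran-treated FBS were exposed to compounds for 16 h at 37 C. Beta-lactamase activity was read with CCF4 substrate (405 nm excitation, 460/530 nm emission).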

Assay [7] in a line: qHTS assay for small molecule antagonists of retinoid X receptor alpha signaling (AID 588546; active = well fitted inhibition curve with a large enough effect in the signal ratio, with a control signal flat, not every such curve was filed as active; the % refers to the signal ratio;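 also: cells stimulated with 9-cis-retinoic acid as agonist; % is scaled to controls: 0 for no effect and ±100 for the full control effect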). As to conditions: HEK293T RXRa-UAS-bla, beta-lactamase ratio, antagonist mode; measured here: W530 green channel, cytotoxicity proxy. The essentials: (§2)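 Beta-lactamase reporter inhibition, read as CCF4 fluorescence ratio (ex 405, em 460/530 nm) after 2 h at RT. HEK293T UAS-bla cells, 2500/well, were stimulated with 9-cis-RA at 500 or 100 nM final alongside test compound for 18 h at 37 C.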

The target in assay [8] is Retinoic acid receptor RXR-alpha (Homo sapiens) (UniProt P19793). Described as above. The note with it: HEK293T RXRa-UAS-bla, beta-lactamase ratio, antagonist mode. In short, it runs like this:
as §2

The nature of assay [9]: qHTS assay for small molecule activators of the p53 signaling pathway (AID 651743; active = well fitted activation curve with a large enough effect in the signal ratio, not every such curve was filed as active; the % refers to the signal ratio; also: series mostly up to about 92 µM; % of control where 0% means no effect). The note with it: HCT-116 p53RE-bla, beta-lactamase FRET ratio, 16 h; activation: stronger effect = higher value. In short, it runs like this:
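p53RE-bla HCT-116 cells with a stably integrated beta-lactamase reporter under p53 response elements were plated, rested 5 hours at 37 C/5% CO2, then exposed to compounds in DMSO for 16 hours at 37 C. LiveBLAzer B/G FRET substrate was read after 2 hours at room temperature.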

Assay [10] can be described thus: qHTS assay for environmental chemicals that activate the Aryl hydrocarbon Receptor (AhR) signaling pathway (AID 651777). Also: % of control where 0% means no effect; nearly all actives have a fitted effect of over 15% in size. The note with it: 1A2-DRE human hepatoma cells, luciferase, 24 h; activation: stronger effect = higher value. In short, it runs like this: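 Luminescence (One-Glo, 30 min, room temperature) reports AhR-driven luciferase in stably transfected human hepatoma cells bearing DRE and CYP1A2 promoter. Cells (1,200/well) were treated with compound for 24 hr at 37 C in qHTS format.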

Assay [11] has as its target Peroxisome proliferator-activated receptor alpha (Homo sapiens) (UniProt Q07869). The experiment in a line: qHTS assay for small molecule agonists of the peroxisome proliferator-activated receptor alpha (PPARalpha) signaling pathway (AID 651778). Also: potency is read from the fitted curve at half-maximal effect. As to max response: % of control where 0% means no effect. The note with it: PathHunter PPARalpha complementation, chemiluminescence, 6 h; max response: stronger effect = higher value. In short, it runs like this:
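Cells plated at 2,000/well and held overnight at 37 C, 5% CO2, then compound added by pin tool for 6 hr; after PathHunter detection reagent and 60 min at room temperature, chemiluminescence from enzyme complementation was read.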

Assay [12] is described as follows: qHTS assay for small molecule agonists of the antioxidant response element (ARE) signaling pathway measured by Nrf2-dependant transcriptional activity (AID 720636; active = well fitted curve in the direction sought with a large enough effect in the repeat runs; an effect the other way counts as inactive or inconclusive; also: % of control where 0% means no effect). The essentials: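 Nrf2-dependent transcription read as ONE-Glo luciferase signal from ARE-luc HepG2 reporter cells after 16 hr compound treatment at 37 C, 5% CO2, in assay medium with 1% dialyzed FBS.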

Assay [13] in a line: qHTS assay for small molecule agonists of the antioxidant response element (ARE) signaling pathway measured by Nrf2-dependant transcriptional activity - cell viability counter screen (AID 720653; active = well fitted curve in the direction sought with a large enough effect in the repeat runs; an effect the other way counts as inactive or inconclusive; also: % is scaled to controls: 0 for no effect and ±100 for the full control effect). As to conditions: ARE-bla HepG2 viability, CellTiter-Glo ATP luminescence, 16 h; max response: stronger effect = lower value. In short, it runs like this: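 ARE-bla HepG2 cells (2,000/well) rested 5 hrs at 37C/5% CO2, then exposed to compounds in DMSO for 16 hrs. Viability was read in the same wells as intracellular ATP by luminescence, 30 min at room temperature after reagent addition.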

Assay [14] is described as follows: qHTS assay for cell viability of HEK293 cells (AID 743288). Also: % is scaled to controls: 0 for no effect and ±100 for the full control effect; nearly all actives have a fitted effect of over 50% in size. The note with it: ATP luminescence (CellTiter-Glo), 18 h; max response: stronger effect = lower value. In short, it runs like this: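 Parental HEK293 cells were seeded at 2,000 cells/well, rested at least 5 h at 37 C, then exposed to compounds in DMSO for 18 h at 37 C. Viability was read as ATP-dependent luciferase luminescence after 30 min at room temperature.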

Assay [15] deals with Nuclear receptor subfamily 1 group I member 2 (Rattus norvegicus) (UniProt Q9R1A7). Briefly: qHTS assay for small molecule activators of the rat pregnane X receptor (rPXR) signaling pathway (AID 651751; call rule not given here; also: 0% is about no effect). The note with it: rPXR reporter cells, luciferase (One-Glo), 24 h.
Assay [16] has as its target Glucocorticoid receptor (Homo sapiens) (UniProt P04150). The experiment in a line: qHTS assay for small molecule antagonists of glucocorticoid receptor signaling (AID 588533; active = well fitted inhibition curve with a large enough effect in the signal ratio, with a control signal flat, not every such curve was filed as active; the % refers to the signal ratio;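 also: cells stimulated with 2 nM dexamethasone as agonist; % is scaled to controls: 0 for no effect and ±100 for the full control effect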). The essentials: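 Antagonist-mode qHTS: compound titrations added to GRE-bla HeLa cells, then dexamethasone 2 nM final; 18 h, 37 C. CCF4 FRET fluorescence normalized to dexamethasone and DMSO; IC50 from Hill fit.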

The target of assay [17] is Retinoic acid receptor RXR-alpha (Homo sapiens) (UniProt P19793). Briefly: qHTS assay for small molecule agonists of retinoid X receptor alpha signaling (AID 588544; calls by dose curve;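 also: 0% = DMSO basal wells and 100% = reference agonist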).
The nature of assay [18]: qHTS assay for cell viability of the p53RE-bla HCT-116 cell line (AID 743292). Also: % is scaled to controls: 0 for no effect and ±100 for the full control effect; nearly all actives have a fitted effect of over 55% in size. The essentials: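 ATP-based luminescent viability (CellTiter-Glo, 30 min RT) after 16 h compound treatment at 37 C of p53RE-bla HCT-116 cells, seeded at 4,000 cells/well and rested 5 h before dosing.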
Assay [19] addresses Thyroid hormone receptor beta (Homo sapiens) (UniProt P10828). The experiment in a line: qHTS assay for small molecule agonists of thyroid hormone receptor beta signaling (AID 588545; calls by dose curve;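 also: 0% = DMSO only and 100% = 10 nM T3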). The essentials:
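TR-UAS-bla GripTite HEK 293 cells (2500/well, medium with 2% charcoal/dextran FBS) were treated in agonist mode for 18 h at 37 C, titrated. Beta-lactamase was read by CCF4 ratio after 2 h; normalized to 10 nM T3 (100%) and DMSO, Hill-fitted for EC50 and efficacy.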

Assay [20] shares this target. Briefly: qHTS assay for small molecule antagonists of thyroid hormone receptor beta signaling (AID 588547; active = well fitted inhibition curve with a large enough effect in the signal ratio, with a control signal flat, not every such curve was filed as active; the % refers to the signal ratio;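 also: cells stimulated with 0.4 nM T3 agonist during compound exposure; series mostly up to about 77 µM; % is scaled to controls: 0 for no effect and ±100 for the full control effect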). The note with it: TR-UAS-bla HEK293, beta-lactamase ratio, antagonist mode, 18 h. In short, it runs like this: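 TR-UAS-bla GripTite HEK293 cells in 2% charcoal/dextran FBS medium were preincubated 4 h at 37 C, given compound (0.59 nM to 92 uM) plus 0.4 nM T3 (final) for 18 h, then CCF4 for 2 h at RT; Hill fit gave IC50.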

Chain of Peroxisome proliferator-activated receptor gamma (Homo sapiens) (P37231 whole entry, looked up): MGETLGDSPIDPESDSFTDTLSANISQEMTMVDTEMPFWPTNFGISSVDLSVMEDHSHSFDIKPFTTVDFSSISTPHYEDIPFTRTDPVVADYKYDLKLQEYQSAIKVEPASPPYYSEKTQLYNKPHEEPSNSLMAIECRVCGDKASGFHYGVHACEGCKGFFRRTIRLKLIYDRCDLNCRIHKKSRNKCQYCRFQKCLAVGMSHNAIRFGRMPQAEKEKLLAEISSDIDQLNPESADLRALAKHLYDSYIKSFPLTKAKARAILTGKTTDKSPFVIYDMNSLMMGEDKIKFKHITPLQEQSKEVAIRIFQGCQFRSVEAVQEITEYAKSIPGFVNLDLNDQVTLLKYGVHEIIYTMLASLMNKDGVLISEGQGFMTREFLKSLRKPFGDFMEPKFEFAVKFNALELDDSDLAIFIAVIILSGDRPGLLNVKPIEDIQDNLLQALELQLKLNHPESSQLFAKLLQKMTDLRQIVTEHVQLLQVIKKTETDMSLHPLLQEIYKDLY
Chain of Thyroid hormone receptor beta (Homo sapiens) (P10828 whole entry, looked up): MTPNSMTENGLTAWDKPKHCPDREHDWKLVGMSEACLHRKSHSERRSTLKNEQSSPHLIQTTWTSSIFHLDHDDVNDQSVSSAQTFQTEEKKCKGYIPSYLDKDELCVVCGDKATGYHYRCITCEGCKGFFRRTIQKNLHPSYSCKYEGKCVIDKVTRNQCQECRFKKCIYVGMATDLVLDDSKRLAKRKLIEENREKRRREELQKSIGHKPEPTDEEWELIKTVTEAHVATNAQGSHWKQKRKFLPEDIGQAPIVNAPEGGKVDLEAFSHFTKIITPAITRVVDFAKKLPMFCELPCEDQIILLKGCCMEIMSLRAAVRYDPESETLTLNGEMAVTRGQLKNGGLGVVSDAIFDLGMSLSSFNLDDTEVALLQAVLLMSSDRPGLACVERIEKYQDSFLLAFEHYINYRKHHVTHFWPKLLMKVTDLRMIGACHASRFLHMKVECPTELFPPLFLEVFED
Chain of Retinoic acid receptor RXR-alpha (Homo sapiens) (P19793 whole entry, looked up): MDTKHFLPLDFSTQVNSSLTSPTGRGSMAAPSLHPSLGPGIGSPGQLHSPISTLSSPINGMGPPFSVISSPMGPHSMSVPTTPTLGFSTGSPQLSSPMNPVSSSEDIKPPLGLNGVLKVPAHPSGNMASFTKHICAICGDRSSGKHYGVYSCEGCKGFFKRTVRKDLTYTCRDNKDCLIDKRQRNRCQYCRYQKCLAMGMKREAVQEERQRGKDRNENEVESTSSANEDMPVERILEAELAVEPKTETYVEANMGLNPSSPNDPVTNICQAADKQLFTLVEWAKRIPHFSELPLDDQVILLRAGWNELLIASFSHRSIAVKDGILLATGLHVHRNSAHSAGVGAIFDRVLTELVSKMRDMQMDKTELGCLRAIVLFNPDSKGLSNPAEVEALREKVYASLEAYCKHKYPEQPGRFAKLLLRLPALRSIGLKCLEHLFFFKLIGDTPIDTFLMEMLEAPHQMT
Chain of Peroxisome proliferator-activated receptor alpha (Homo sapiens) (Q07869 whole entry, looked up): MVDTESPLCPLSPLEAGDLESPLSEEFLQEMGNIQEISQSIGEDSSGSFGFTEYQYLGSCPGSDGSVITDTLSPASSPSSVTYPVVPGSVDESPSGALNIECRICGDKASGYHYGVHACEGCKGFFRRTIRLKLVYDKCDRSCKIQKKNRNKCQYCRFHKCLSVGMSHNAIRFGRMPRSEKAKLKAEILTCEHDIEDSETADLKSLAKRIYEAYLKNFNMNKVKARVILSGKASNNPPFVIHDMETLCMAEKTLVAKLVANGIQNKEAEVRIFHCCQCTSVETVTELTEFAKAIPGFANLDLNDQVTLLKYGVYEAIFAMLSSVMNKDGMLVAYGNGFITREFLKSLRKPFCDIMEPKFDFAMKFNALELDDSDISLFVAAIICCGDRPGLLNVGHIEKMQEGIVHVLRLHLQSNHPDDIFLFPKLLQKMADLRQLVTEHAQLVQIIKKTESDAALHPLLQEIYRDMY
Chain of Estrogen receptor (Homo sapiens) (P03372 whole entry, looked up): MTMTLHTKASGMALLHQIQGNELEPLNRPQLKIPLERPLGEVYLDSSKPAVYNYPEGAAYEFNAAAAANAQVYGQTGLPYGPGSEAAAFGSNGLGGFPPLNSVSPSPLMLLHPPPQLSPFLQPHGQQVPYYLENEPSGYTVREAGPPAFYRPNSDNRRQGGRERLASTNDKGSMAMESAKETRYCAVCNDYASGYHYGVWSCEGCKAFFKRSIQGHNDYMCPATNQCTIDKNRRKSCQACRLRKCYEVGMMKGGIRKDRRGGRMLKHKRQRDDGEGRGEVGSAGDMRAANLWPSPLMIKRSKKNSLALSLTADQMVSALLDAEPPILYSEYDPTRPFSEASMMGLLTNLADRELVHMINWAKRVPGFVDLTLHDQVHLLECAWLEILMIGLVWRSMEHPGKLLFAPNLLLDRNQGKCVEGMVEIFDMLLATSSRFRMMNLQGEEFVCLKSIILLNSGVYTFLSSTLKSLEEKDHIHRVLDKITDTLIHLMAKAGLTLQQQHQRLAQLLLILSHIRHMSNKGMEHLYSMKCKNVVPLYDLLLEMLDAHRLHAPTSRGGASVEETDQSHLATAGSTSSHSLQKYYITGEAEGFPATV
Chain of Nuclear receptor subfamily 1 group I member 2 (Rattus norvegicus) (Q9R1A7 whole entry, looked up): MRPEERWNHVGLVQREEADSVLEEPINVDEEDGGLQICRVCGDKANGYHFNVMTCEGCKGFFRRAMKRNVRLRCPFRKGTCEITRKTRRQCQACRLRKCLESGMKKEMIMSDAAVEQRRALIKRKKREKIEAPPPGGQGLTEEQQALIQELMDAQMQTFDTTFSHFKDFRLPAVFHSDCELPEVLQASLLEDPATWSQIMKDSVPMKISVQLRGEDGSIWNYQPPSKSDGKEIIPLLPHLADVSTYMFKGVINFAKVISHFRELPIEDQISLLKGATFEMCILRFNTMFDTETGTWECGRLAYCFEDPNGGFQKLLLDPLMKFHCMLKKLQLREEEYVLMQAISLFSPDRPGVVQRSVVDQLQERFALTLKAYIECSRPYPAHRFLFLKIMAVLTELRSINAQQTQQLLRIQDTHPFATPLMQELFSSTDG
Chain of Peroxisome proliferator-activated receptor delta (Homo sapiens) (Q03181 whole entry, looked up): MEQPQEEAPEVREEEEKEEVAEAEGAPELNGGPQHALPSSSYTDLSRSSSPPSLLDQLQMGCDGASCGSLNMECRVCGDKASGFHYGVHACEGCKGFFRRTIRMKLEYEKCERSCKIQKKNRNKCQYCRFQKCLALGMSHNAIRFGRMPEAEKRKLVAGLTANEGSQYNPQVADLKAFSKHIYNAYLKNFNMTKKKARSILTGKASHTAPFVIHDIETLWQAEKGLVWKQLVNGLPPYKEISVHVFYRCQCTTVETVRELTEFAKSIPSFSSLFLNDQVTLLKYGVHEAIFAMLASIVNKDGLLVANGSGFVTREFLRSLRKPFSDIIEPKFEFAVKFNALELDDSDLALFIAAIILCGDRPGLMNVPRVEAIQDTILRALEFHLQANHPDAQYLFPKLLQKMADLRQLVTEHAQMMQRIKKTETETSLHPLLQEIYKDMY
Chain of Glucocorticoid receptor (Homo sapiens) (P04150 whole entry, looked up): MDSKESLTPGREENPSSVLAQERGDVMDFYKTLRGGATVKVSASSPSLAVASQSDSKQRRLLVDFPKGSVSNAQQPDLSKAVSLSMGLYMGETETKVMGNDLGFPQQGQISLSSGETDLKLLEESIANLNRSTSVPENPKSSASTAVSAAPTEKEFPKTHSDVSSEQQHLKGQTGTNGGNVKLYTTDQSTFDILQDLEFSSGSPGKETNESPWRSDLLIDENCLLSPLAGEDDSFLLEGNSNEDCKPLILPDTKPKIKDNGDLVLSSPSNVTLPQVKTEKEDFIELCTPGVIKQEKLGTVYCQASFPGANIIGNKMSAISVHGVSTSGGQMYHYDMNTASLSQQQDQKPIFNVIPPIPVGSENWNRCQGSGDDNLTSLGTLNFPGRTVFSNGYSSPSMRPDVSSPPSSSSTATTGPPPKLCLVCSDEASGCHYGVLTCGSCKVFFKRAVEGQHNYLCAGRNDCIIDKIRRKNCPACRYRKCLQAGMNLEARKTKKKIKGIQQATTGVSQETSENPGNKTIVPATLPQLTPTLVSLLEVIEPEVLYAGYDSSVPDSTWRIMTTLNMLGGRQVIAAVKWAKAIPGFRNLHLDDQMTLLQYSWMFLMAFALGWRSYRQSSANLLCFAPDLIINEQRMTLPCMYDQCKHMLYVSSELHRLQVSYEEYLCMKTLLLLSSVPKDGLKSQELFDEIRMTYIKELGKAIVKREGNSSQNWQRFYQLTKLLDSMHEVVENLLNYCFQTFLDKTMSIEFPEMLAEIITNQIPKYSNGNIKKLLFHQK

Regarding `CCC(C)(C)c1ccc(O)c(C(C)(C)CC)c1`, the Potency entry in assay [1], in assay [5], in [6] and in assay [12] was “inactive” each time. Also, the activation in assay [2] is 5.63% (inactive); in assay [9] it was -0.913% (inactive); in assay [10], -1.01% (inactive). In addition, the result in [3] was inactive. Also, the max response was -2.29% in assay [4]; -12.2% in assay [7]; 0.417% (inactive) in [8]; -16.3% (inactive) in assay [13]; -2.63% (inactive) in assay [14]; 3.81% (inactive) in assay [15]. For the same compound, the Potency in assay [11] is 35.5 µM (active).
Turning to `COc1cc(OC)nc(NC(=O)NS(=O)(=O)c2ncccc2OCC(F)(F)F)n1`, the Potency entry in assay [1], in [16], in [5], in assay [6], in assay [17] and in assay [12] was “inactive” throughout. In addition, in [18], the Potency entry was “inactive”. In addition, the compound was called inactive in assay [3]. Also, the max response is -5.67% in assay [4]; -1.53% in assay [7]; -28.8% (inactive) in assay [8]; -0.694% (inactive) in assay [11]; -8.5% (inactive) in assay [13]; -8.98% (inactive) in assay [14]. Moreover, in [15], the max response was -1.56% (inactive). Moreover, the activation in assay [9] is -0.487% (inactive); in assay [10], 1.59% (inactive).
With `CC(C)N(C(=O)COc1nnc(C(F)(F)F)s1)c1ccc(F)cc1`, the Potency entry in assay [1], in assay [16], in [5], in assay [6], in assay [19] and in [18] was “inactive” in each case. Further, the values for the activation in assay [2], in assay [9] and in assay [10] were 1.07% (inactive), 0.0644% (inactive) and -0.614% (inactive), respectively. For the same compound, in assay [3], the compound was called inactive. For the same compound, the max response in assay [4] is -37.1%; in assay [11] it was -0.147% (inactive); in assay [14], -8% (inactive); in [15], -3.84% (inactive). In addition, in assay [20], the activity change % (negative = inhibition) was -0.765% (inactive).
In the case of `N#CC(CCc1ccc(Cl)cc1)(Cn1cncn1)c1ccccc1` (stereo not drawn), the Potency result in assay [1], in assay [16], in assay [12] and in assay [18] was “inactive” each time. In addition, the activation is -4.45% (inactive) in assay [2], 0.949% (inactive) in [9] and 3.22% (inactive) in assay [10]. Besides, the max response is 6.94% in assay [7], -64.1% (inactive) in assay [8], -0.149% (inactive) in assay [11] and -24.7% (inactive) in [14].
In the case of `C=CCOC(=O)C(C)(C)OC(=O)c1cc(-n2c(=O)cc(C(F)(F)F)n(C)c2=O)ccc1Cl`, the Potency entry in assay [1], in [16], in [5], in assay [6], in [17] and in assay [19] was “inactive” throughout. Besides, the figures for the activation in assay [2], in assay [9] and in assay [10] were -1.05% (inactive), 4.39% (inactive) and 1.35% (inactive), respectively. Besides, the result in assay [3] was inactive. Moreover, the max response is 15.1% in assay [4], -18.1% in assay [7], 2.63% (inactive) in assay [11] and -6.91% (inactive) in assay [14]. Besides, the activity change % (negative = inhibition) in assay [20] was -9.78% (inactive).
